Only some compounds are listed: those with a hit (about 8.3% of all), similar ones and a draw of the others.
MCF10A rerep = A quantitative high throughput screen for small molecules that induce DNA re-replication in MCF 10a normal breast cells; MCF 10A DNA re-replication, Hoechst nuclear intensity, 48 h; Potency, µM (doses to about 46.1 µM), for inactives: top-dose activity, positive = re-replication, most hits filed as activators; hit rate 2.9% among 350,000; AID 624296, 2012; note: potency is the fitted concentration of half-maximal effect; % of control where 0% means no effect; nearly all actives have a fitted effect of over 50% in size
Giardia kill = Small Molecules that selectively kill Giardia lamblia: qHTS; activity change, % at 7.66 µM, hits read low; AID 540267, 2011; hit rate 0.15% among 340,000; Giardia lamblia trophozoite viability; in the data active = activity change below about -80%; inconclusive = between about -30% and that limit;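 note: parasites exposed to compound for two days anaerobically before the ATP read; % is set by controls: 0 for no effect and ±100 for the full control effect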
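Luminescent ATP signal served as the viability read-out, measured 15-30 min after adding ATP detection reagent to trophozoites that had been incubated with compounds for 48 hrs at 37 deg C anaerobically at 100 cells/well.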
BCR signal inh = qHTS Assay to Find Inhibitors of Chronic Active B-Cell Receptor Signaling | ABC-DLBCL IkBa-CBG/CBR reporter, luminescence ratio, 4 h | Potency, µM (top dose mostly 46.1 µM), inactives show top-dose activity change, negative = inhibition, actives largely listed as inhibitors | hit rate 0.05% among 340,000; active = well fitted inhibition curve with a large enough effect in the signal ratio, with a control signal flat, not every such curve was filed as active; inconclusive = small, poorly fitted or top-dose-only effect, or effect the other way, or a change in a side signal; the % refers to the signal ratio;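 note: potency is the fitted concentration of half-maximal effect; plate controls were basal doxycycline-induced cells for no effect and cells given 10 µM MG132 for full effect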
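Compounds up to 46 uM were incubated four hours with TMD8 cells whose green CBG68 luciferase is fused to IkappaBalpha; red CBR luminescence normalised the signal, and concentration-effect curves were fitted to fusion, red and ratio data.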
Gal4-VP16 FLuc = VP16 counterscreen qHTS for inhibitors of ROR gamma transcriptional activity. Drosophila S2 Gal4-VP16 UAS-luciferase, luminescence, 20 h. Potency, µM (titrated, usually from 53.6 µM), for inactives: at the highest dose activity, negative = inhibition, usual class: inhibitors. hit rate 3.5% among 310,000;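 note: Gal4-VP16 expression switched on by copper sulfate through the metallothionein promoter; potency is the fitted concentration of half-maximal effect; % is set by controls: 0 for no effect and ±100 for the full control effect; nearly all actives have a fitted effect of over 50% in size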
SW480 rerep = A quantitative high throughput screen for small molecules that induce DNA re-replication in SW480 colon adenocarcinoma cells; SW480 DNA re-replication, Hoechst DNA content imaging, 48 h; Potency, µM (series often up to 46.1 µM), for inactives: at the highest dose re-replication activation, actives largely listed as activators; hit rate 1.8% among 340,000; note: potency is the fitted concentration of half-maximal effect; % of control where 0% means no effect; nearly all actives have a fitted effect of over 55% in size
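Treated cells incubate 48 hr (37 C, 5% CO2), are stained 40 min with Hoechst, and nuclear fluorescence is enumerated; a rise in nuclei with high DNA signal marks re-replication.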
RORg inh = qHTS for inhibitors of ROR gamma transcriptional activity. hit rate 5.4% among 310,000. Drosophila S2 Gal4-RORgamma UAS-luciferase reporter, 20 h. Potency, µM (titrated, usually from 53.6 µM), for the others: top-dose activity change, negative = inhibition, most hits filed as inhibitors. AID 2551, 2010; note: potency is the fitted concentration of half-maximal effect; % is set by controls: 0 for no effect and ±100 for the full control effect; nearly all actives have a fitted effect of over 60% in size
Target sequence (P51450 whole entry, looked up, the tested form may be a part): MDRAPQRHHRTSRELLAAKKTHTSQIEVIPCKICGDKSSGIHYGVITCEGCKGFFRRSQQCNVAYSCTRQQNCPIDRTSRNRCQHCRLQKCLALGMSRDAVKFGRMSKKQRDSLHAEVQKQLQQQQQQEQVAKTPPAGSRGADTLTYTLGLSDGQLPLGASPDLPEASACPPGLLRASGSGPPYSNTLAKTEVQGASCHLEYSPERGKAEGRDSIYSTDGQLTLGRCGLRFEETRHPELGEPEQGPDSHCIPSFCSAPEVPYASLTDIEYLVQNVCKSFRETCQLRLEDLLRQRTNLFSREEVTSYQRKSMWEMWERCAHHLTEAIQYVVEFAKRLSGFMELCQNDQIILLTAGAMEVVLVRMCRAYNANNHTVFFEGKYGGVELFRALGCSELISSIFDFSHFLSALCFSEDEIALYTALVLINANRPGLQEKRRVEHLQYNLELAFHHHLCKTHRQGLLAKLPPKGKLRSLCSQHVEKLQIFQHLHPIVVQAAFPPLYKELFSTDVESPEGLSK
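Luciferase reporter read in Schneider cells carrying Gal4-RORγ (mouse) and UAS-Photinus luciferase; cells given compound 1 h before 700 uM copper sulfate induction, then incubated 20 h at ambient temperature.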
* = called active by the depositor; ? = inconclusive; . = no result shown; [ ] = another dose, or the depositor's remark. Unless noted, calls come from the whole dose curve; as a rule, active = well fitted curve in the direction sought with a large enough effect; inconclusive = small, poorly fitted or top-dose-only effect, or another doubt; inactive = no such curve, though single readings can be large; an effect the other way counts as inactive or inconclusive.

SMILES | MCF10A rerep | Giardia kill | BCR signal inh | Gal4-VP16 FLuc | SW480 rerep | RORg inh
COc1cc(NC(=O)CCCNC(=O)Cn2cnc3sc4c(c3c2=O)CCCC4)cc(OC)c1OC | -1% | -1 | -2% | 0% | -4% | 4%
N#CC1=C(N)OC2=C(CC/C2=C\c2ccccc2)C1c1ccccc1 (centres undefined) | 5.8µM* | 4 | ? | -19% | 15µM* | ?
COc1cccc(CN2C(=O)CN(C3CCCCC3)C(=O)C2c2ccc(OC)c(OC)c2)c1 (centres undefined) | . | . | -17% | . | . | .
CCOc1ccc(-n2c(SCC(=O)Nc3ccc(Br)cc3)nc3n[nH]c(C)c3c2=N)cc1 | 15µM* | 12 | ? | ? | ? | ?
Cc1cccc(OCC(=O)Nc2ccc(C(=O)Nc3ccccc3C(=O)O)cc2)c1C | 11% | 7 | 8% | -1% | -11% | -15%
Cc1cccn2c(=O)cc(COC(=O)C(C)Oc3ccccc3)nc12 (centres undefined) | 8% | 12 | 6% | . | -1% | .
CCN(CC)c1ccc(NC(=O)c2cccc(F)c2)c(C)c1 | ? | 15 | -17% | 12% | 18µM* | 16%
O=C(CN1CCN(C(=O)c2cccc(S(=O)(=O)N3CCCC3)c2)CC1)Nc1cccc(F)c1 | -3% | 1 | -6% | . | -11% | .
COc1cc(C(C)=O)ccc1OCc1cn(CC(=O)c2ccc(O)cc2)nn1 | -12% | -8 | . | . | -4% | .
CCCCC[C@H](O)/C=C/[C@H]1C(=O)C[C@H](O)[C@@H]1C/C=C\CCCC(=O)O | . | . | . | 0% | . | -34%
Cc1cccc(N/N=C/c2ccc(C)s2)c1 | -4% | 9 | ? | 2% | -7% | -3%
CCc1noc(C)c1C(=O)Nc1nnc(C2CCCCC2)s1 | . | . | -18% | ? | . | 11µM*
Cc1sc2nc(CN3CCOCC3)nc(NCCc3ccccc3)c2c1C | 29% | -1 | -4% | ? | -7% | 7.1µM*
CC(=O)c1ccc(N=Nc2ccc(C)cc2)cc1 | 12% | -2 | ? | ? | 5% | 10µM*
CCN(CC)c1ccc2cc(C(=O)Nc3ccccn3)c(=O)oc2c1 | 1.3µM* | -6 | 5% | ? | ? | ?
O=C1/C(=C\c2ccccc2)CCC/C1=C/c1ccccc1 | 15µM* | 10 | . | . | ? | .
Cc1cccn2cc(CNc3ccccc3)nc12 | 13% | -17 | -13% | 1% | -3% | ?
CN(CC(=O)Nc1ccc(F)c(F)c1F)C(=O)c1ccc(-n2cncn2)cc1 | 2% | 7 | ? | . | 7% | .
CCOc1ccc(NC(=O)c2ccccn2)cc1 | 21% | -93* | ? | 4.5µM* | -2% | 7.1µM*
O=C(COC(=O)C1=COCCO1)Nc1ccc([N+](=O)[O-])cc1C(F)(F)F | -5% | -20 | 2% | . | -10% | .
CCOc1ccccc1NC(=O)c1nc[nH]c1C(=O)Nc1ccccc1OCC | ? | 7 | -4% | 4µM* | 21µM* | 2µM*
CC(Sc1nc(N(C)C)nc(N2CCOCC2)n1)C(=O)Nc1ccccc1 (centres undefined) | 9% | 0 | -14% | . | -7% | 10%[0.365 µM]
O=S(=O)(/C=C/c1ccccc1)N1CCOCC1 | -3% | 8 | -3% | . | -25% | .
CCOC(=O)CSCC(NC(=O)OC(C)(C)C)C(=O)OCC (centres undefined) | 6% | 18 | 0% | ? | -4% | 7.1µM*
COc1ccc(-c2nn(-c3ccccc3)cc2/C=N/NC(=O)c2ccc3c(c2)OCO3)cc1 | . | . | -9% | -26% | . | 2.5µM*
SMILES | MCF10A rerep | Giardia kill | BCR signal inh | Gal4-VP16 FLuc | SW480 rerep | RORg inh
O=C(CN1CCCC1)N/N=C/c1ccc(-c2cccc(Cl)c2)o1 | 4% | -1 | -5% | -17% | -3%[9.22 µM] | ?
CN(Cc1ccccc1)C(=O)c1ccc(NC(=O)Cc2ccc(NC(=O)C3CCN(C(=O)CCc4ccccc4)CC3)cc2)cc1 | 15µM* | -9 | . | . | ? | .
COc1cccc(/C=N/NC(=O)C(=O)NCc2cccnc2)c1O | 12% | -10 | -14% | ? | -59% | 11µM*
Cc1nc(-c2ccccn2)nc(SCC(=O)c2ccccc2)c1Cl | ? | -14 | ? | 11µM* | -10% | 4µM*
Nc1c(Cl)cc(-c2cn(CCC(=O)O)c(-c3ccc(Cl)nc3)n2)cc1Cl | 5% | -5 | -3% | . | -18% | .
Cc1cc(C)cc(NC2=NC3(CCCCC3)N=C(N)N2)c1 | 21µM* | -29 | ? | -7% | ? | 14%
Cc1ccc(Nc2nc(-c3ccccc3)c(CC(=O)O)s2)cc1 | 26% | 17 | ? | 7% | -2% | 11%
Cc1cc(C)c(OCCCNC2CCCC2)c(Br)c1 | 0% | -26 | -15% | -11% | 19% | -24%
COCCNC(=S)N1CCC(Cc2ccccc2)CC1 | 11% | 5 | -3% | -2% | -11% | -30%
CCN1/C(=C/c2ccc3ccccc3[n+]2CC)C=Cc2ccccc21 | -1% | -14 | ? | 2.8µM* | 1% | 8.9µM*
C[C@H](NC(=O)c1nc[nH]c1C(=O)NCc1ccc(CNC(=O)OC(C)(C)C)cc1)C(=O)OC(C)(C)C | ? | 21 | ? | -11% | -4% | ?
CC(=O)c1cccc(CN2CCCC(C(=O)Nc3ccc(-c4ccco4)cc3)C2)c1 (centres undefined) | ? | -17 | ? | 1% | 8.2µM* | 2%
O=C(COc1ccccc1[N+](=O)[O-])NCCCN1CCCC1=O | -4% | -8 | 0% | . | -11% | .
CCC(=O)Nc1ccc(-c2ccc(N3CCC(C)CC3)nn2)cc1 | -2% | 23 | 0% | ? | -10% | 3.5µM*
O=C(NNC(=S)Nc1ccc(Cl)c(Cl)c1)c1cccc([N+](=O)[O-])c1 | -26% | -1 | ? | -4% | ? | -41%
Cc1ccc(/C=N/NC(=O)c2cc(-c3ccccc3)nc3ccccc23)o1 | 5.8µM* | 18 | ? | 7.1µM* | ? | 4µM*
COc1cccc(NC(=O)CSc2nc3c(sc4ccccc43)c(=O)n2CCCN2CCCC2)c1 | 18µM* | 25 | ? | -1% | ? | -22%
CN1/C(=C\C(=O)c2cccs2)Sc2ccccc21 | 18µM* | -16 | ? | -25% | 15µM* | ?
